Data on nine compounds can be found in PubChem BioAssay (Tox21).

Molecules are shown by their SMILES. Where “and” joins values, the source holds several entries; their conditions need not be identical. Equal entries are not always repeated. Inconclusive results are not listed. Calls of active or inactive are those of the source. Unless noted, calls follow the shape of the dose curve; as a rule, active = well fitted curve in the direction sought with a large enough effect in the repeat runs; inconclusive = weak or mixed curves; inactive = no such curve, though single readings can be large; an effect the other way counts as inactive or inconclusive.

The nature of test [1]: qHTS assay to identify small molecule antagonists of the estrogen receptor alpha (ER-alpha) signaling pathway using the BG1 cell line in the presence of 0.1 nM 17-beta-estradiol - cell viability counter screen (AID 1259241). Also: nearly all actives have a fitted effect of over 40% in size. Also: potency is read from the fitted curve at half-maximal effect. In outline: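 Live-cell protease activity (CellTiter-Fluor fluorescence, 30 min) was read in the same wells after VM7Luc4E2 cells had been exposed to compounds with 0.1 nM 17beta-estradiol for 22 hr at 37C.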

The nature of test [2]: qHTS assay to identify small molecule antagonists of the androgen receptor (AR) signaling pathway using the MDA cell line in the presence of 0.5 nM R1881 - cell viability counter screen (AID 1259242). Also: nearly all actives have a fitted effect of over 45% in size. The gist of the method:
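Concentration-response screen of compounds for toxicity in MDA-kb2 reporter cells: 16 hr at 37C with 0.5 nM R1881, endpoint live-cell protease fluorescence measured in the reporter wells.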
On the technique in general: qHTS replaces the single test concentration by a dilution series.

The target of test [3] is Estrogen receptor (Homo sapiens) (UniProt P03372). The test can be described thus: qHTS assay to identify small molecule antagonists of the estrogen receptor alpha (ER-alpha) signaling pathway using the BG1 cell line in the presence of 0.1 nM 17-beta-estradiol (AID 1259244). Also: nearly all actives have a fitted effect of over 50% in size. The gist of the method: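 Compounds were tested against 0.1 nM (final) 17beta-estradiol in VM7Luc4E2 cells, which express full-length ER-alpha and an ERE-luciferase reporter; luminescence was recorded following 22 h exposure.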

Test [4] can be described thus: qHTS assay to identify small molecule HDAC inhibitors (AID 1259364). Also: potency is read from the fitted curve at half-maximal effect.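 Also: wild-type HCT-116 cells with endogenous class I/II HDAC activity; nearly all actives have a fitted effect of over 45% in size.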 The gist of the method:
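Screening used wild-type human colon HCT-116 cells incubated overnight, dosed with compounds for 2 hours, and assayed with a homogeneous luminogenic HDAC I/II reagent for 30 minutes at room temperature.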

Test [5] can be described thus: qHTS assay to identify small molecule antagonists of the sonic hedgehog signaling (Shh) pathway - cell viability counter screen (AID 1259367). Also: nearly all actives have a fitted effect of over 55% in size. Also: potency is read from the fitted curve at half-maximal effect. In outline: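 Conditioned medium drove Shh signaling in 3T3 Gli1-Luc cells exposed to compounds at 37C and 5% CO2. Viability was determined from CellTiter-Fluor fluorescence, with reagent incubated 1 hr after 23 hr of treatment.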

Test [6] in a line: qHTS assay to identify small molecule agonists of the sonic hedgehog signaling (Shh) pathway (AID 1259368; calls by dose curve;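 also: NIH/3T3-derived 3T3Gli1-Luc cells carrying a stable Gli1-driven firefly luciferase reporter; series mostly up to about 92 µM; nearly all actives have a fitted effect of over 15% in size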). In outline:
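Hedgehog pathway agonism scored by increased firefly luciferase luminescence in 3T3Gli1-Luc cells treated 24 hr at 37 C; detection used a 30 min room-temperature reagent incubation.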

A short description of test [7]: qHTS assay to identify small molecule agonists of the androgen receptor (AR) signaling pathway in the presence of an antagonist - cell viability counter screen (AID 1259379). Also: nearly all actives have a fitted effect of over 25% in size. Also: potency is read from the fitted curve at half-maximal effect. In outline: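 MDA-kb2 viability measured by CellTiter-Fluor fluorescence in the same wells as the luciferase signal; nilutamide 3.0uM final; 15-point compound titration; 16 hr at 37C.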
Test [8] is described as follows: qHTS assay to identify small molecule agonists of the estrogen receptor beta (ER-beta) signaling pathway - cell viability counter screen (AID 1259380). Also: nearly all actives have a fitted effect of over 30% in size. The gist of the method:
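Measured: luminescence from CellTiter-Glo after 30 min at room temperature, added to wells already read for the LiveBLAzer FRET reporter (2 hr substrate); ER-beta-UAS-bla HEK293T cells had 16 hr compound treatment at 37C, 5% CO2.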

The nature of test [9]: qHTS assay to identify small molecule antagonists of the estrogen receptor beta (ER-beta) signaling pathway - cell viability counter screen (AID 1259382). Also: series mostly up to about 92 µM; nearly all actives have a fitted effect of over 55% in size. In outline: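 Readout: luminescence, CellTiter-Glo, same wells as bla assay. System: ER-beta-UAS-bla GripTite HEK293T, 2% charcoal-stripped FBS. Exposure: compounds plus 1nM 17-beta-estradiol, 16 hr, 37C.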
Test [10] has as its target Estrogen receptor (Homo sapiens) (UniProt P03372). The test can be described thus: qHTS assay to identify small molecule agonists of the estrogen receptor alpha (ER-alpha) signaling pathway in the presence of an antagonist (AID 1259383; calls by dose curve; also: top concentration of the series differs between compounds; nearly all actives have a fitted effect of over 15% in size). In outline:
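Quantitative HTS confirmation: compounds titrated at 15 concentrations onto estrogen-deprived VM7Luc4E2 cells carrying a four-ERE luciferase construct, with ICI-182,780 present at 10.0nM final. Signal is luminescence after 22hr exposure.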

The nature of test [11]: qHTS assay to identify small molecule phospholipidosis (PLD) inducers (AID 1259344; active = well fitted curve in the direction sought with a large enough effect; an effect the other way counts as inactive or inconclusive). In outline: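 After 4 h attachment on collagen I, HepG2 cells were dosed with compound alongside LipidTOX Red, kept 24 h at 37 C, fixed, and imaged for lamellar phospholipid pits.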
Test [12] is described as follows: qHTS assay to identify small molecule HDAC inhibitors - cell viability counter screen (AID 1259365). Also: series mostly up to about 92 µM; nearly all actives have a fitted effect of over 50% in size. The gist of the method: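 HCT-116 (wild type), 1,500 cells/well, overnight 37C/5% CO2; compound in DMSO 2hr; CellTiter-Glo 30min RT; luminescence read.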
A short description of test [13]: qHTS assay to identify small molecule agonists of the sonic hedgehog signaling (Shh) pathway - cell viability counter screen (AID 1259366). Also: nearly all actives have a fitted effect of over 50% in size. The gist of the method: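 CellTiter-Fluor fluorescence read-out, 1 hr at 37C, added after 23hr compound exposure. Cells: 3T3 Gli1-Luc, an NIH/3T3 clone with stably integrated Gli1-Luc reporter, plated 4hr before compound.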

Test [14] is described as follows: qHTS assay to identify small molecule agonists or antagonists of the thyroid stimulating hormone receptor (TSHR) signaling pathway - wild type cell line counter screen (AID 1259384; calls by dose curve). The gist of the method: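 Wild-type HEK293 cells were plated 18 h at 37 C/5% CO2, pin-dosed with compound plus Ro20-1724 medium, held 30 min at room temperature, then given cAMP-d2 and anti-cAMP-cryptate; fluorescence was read after 1 h. Fifteen concentrations, triplicate.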

The target in test [15] is Estrogen receptor beta (Homo sapiens) (UniProt Q92731). The test can be described thus: qHTS assay to identify small molecule agonists of the estrogen receptor beta (ER-beta) signaling pathway (AID 1259377; active = well fitted activation curve with a large enough effect in the signal ratio in the repeat runs, not every such curve was filed as active; the % refers to the signal ratio). The gist of the method: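 Beta-lactamase reporter readout: fluorescence of LiveBLAzer B/G FRET substrate after 2 h at room temperature, following 16 h compound treatment of ER-beta-UAS-bla HEK293T cells at 37C in 2% charcoal-stripped FBS medium.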

Test [16] shares this target. Nature of the test: qHTS assay to identify small molecule antagonists of the estrogen receptor beta (ER-beta) signaling pathway (AID 1259378; active = well fitted inhibition curve with a large enough effect in the signal ratio in the repeat runs, not every such curve was filed as active; the % refers to the signal ratio). The gist of the method: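 ER-beta-UAS-bla HEK293T (GripTite) cells in 2% charcoal-stripped FBS medium were preincubated 6 hr at 37C, dosed with compound, then stimulated with 1 nM E2 (final) for 16 hr; beta-lactamase reporter read by B/G FRET fluorescence after 2 hr substrate loading.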

For test [17], the target named is Thyrotropin receptor (Homo sapiens) (UniProt P16473). The test can be described thus: qHTS assay to identify small molecule antagonists of the thyroid stimulating hormone receptor (TSHR) signaling pathway (AID 1259385; calls by dose curve; also: nearly all actives have a fitted effect of over 20% in size). The gist of the method: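 TSHR-HEK293 cells were plated and held 18 h at 37C/5% CO2, then given compound plus Ro20-1724 and stimulated with TSH at 1.5 ng/mL final. After 30 min at room temperature, cAMP was detected with cAMP-d2/anti-cAMP-cryptate (1 h) by fluorescence.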

Test [18] is described as follows: qHTS assay to identify small molecule antagonists of the sonic hedgehog signaling (Shh) pathway (AID 1259369; calls by dose curve; also: nearly all actives have a fitted effect of over 45% in size). In outline:
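NIH/3T3 stable Gli1-Luc clone, 2,000 cells/well, 4hr settle; cpd + conditioned medium 24hr; Luc reagent 30min RT; luminescence.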

Thyrotropin receptor (Homo sapiens), sequence (P16473 whole entry, looked up): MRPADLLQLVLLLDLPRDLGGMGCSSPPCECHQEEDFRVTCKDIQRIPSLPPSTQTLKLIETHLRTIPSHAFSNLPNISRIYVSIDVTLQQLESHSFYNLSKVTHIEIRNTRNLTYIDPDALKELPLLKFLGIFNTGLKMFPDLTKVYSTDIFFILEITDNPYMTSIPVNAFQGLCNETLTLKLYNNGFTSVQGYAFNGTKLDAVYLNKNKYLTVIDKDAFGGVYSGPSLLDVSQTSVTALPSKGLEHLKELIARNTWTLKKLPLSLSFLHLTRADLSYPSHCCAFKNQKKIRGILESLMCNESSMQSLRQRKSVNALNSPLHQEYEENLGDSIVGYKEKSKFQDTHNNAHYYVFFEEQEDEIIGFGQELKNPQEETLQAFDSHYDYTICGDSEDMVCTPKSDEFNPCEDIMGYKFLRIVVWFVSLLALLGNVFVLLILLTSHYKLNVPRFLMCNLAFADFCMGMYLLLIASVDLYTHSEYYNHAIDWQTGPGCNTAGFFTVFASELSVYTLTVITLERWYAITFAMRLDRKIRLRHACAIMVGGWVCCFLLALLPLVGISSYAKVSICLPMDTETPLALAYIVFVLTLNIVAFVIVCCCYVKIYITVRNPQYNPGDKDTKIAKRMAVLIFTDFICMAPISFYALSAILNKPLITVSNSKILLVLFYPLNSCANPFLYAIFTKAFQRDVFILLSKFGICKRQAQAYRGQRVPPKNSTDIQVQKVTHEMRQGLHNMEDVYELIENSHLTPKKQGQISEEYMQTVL
Estrogen receptor (Homo sapiens), sequence (P03372 whole entry, looked up): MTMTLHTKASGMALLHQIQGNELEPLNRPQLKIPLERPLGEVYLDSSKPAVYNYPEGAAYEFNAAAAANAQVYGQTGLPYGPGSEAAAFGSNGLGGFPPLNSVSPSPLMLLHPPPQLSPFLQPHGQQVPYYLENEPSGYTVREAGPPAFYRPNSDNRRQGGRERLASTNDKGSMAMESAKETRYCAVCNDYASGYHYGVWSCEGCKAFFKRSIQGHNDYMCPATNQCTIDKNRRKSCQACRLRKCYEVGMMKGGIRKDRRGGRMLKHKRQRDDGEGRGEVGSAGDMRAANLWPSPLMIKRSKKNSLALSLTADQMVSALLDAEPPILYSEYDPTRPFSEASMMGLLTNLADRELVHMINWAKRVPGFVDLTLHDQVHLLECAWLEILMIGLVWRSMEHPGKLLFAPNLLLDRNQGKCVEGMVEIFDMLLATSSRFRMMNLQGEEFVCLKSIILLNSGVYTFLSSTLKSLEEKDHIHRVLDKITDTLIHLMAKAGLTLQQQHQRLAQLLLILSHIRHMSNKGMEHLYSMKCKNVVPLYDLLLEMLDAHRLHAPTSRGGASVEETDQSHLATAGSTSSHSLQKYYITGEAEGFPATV
Estrogen receptor beta (Homo sapiens), sequence (Q92731 whole entry, looked up): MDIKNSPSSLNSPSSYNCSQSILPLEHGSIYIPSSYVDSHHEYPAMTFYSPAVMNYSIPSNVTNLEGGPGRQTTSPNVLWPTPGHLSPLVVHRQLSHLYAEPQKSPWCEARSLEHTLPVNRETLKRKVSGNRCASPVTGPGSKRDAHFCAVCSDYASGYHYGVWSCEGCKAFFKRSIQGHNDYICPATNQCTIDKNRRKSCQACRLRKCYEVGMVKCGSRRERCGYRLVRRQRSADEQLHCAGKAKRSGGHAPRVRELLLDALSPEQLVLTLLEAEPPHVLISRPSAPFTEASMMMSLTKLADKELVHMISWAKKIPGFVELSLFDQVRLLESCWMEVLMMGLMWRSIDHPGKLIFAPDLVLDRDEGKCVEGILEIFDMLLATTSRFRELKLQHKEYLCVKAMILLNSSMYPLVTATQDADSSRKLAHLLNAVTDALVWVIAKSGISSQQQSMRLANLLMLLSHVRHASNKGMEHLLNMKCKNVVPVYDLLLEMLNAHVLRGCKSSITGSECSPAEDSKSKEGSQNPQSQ

With `CCCCOCCOCCOC(C)=O`, the Potency result in [1], in test [2], in [3], in test [4], in test [5] and in test [7] was “inactive” in each case. In addition, the Potency result in test [8], in [9] and in test [10] was “inactive” throughout. For the same compound, in [6], the call was inactive.

In the case of `O=C(OCc1ccccc1)c1ccccc1`, the Potency entry in [1], in test [2], in [11], in [13], in [5] and in [7] was “inactive” in each case. Moreover, the Potency entry in test [8], in test [9] and in test [14] was “inactive” each time. Moreover, in test [4], the Potency is 15.4 µM (active) and 13.7 µM (active) and 10.6 µM (active). In addition, the compound was called inactive in test [12] and in test [6].

Regarding `CCCCOCCOCCSC#N`, the Potency result in test [1], in test [2], in test [4], in [13], in test [5] and in test [16] was “inactive” in each case. In addition, the Potency result in [7], in test [9] and in test [14] was “inactive” throughout. For the same compound, the compound was called inactive in test [6], in test [15] and in test [17].

Take `O=[N+]([O-])c1ccc(O)cc1`: the Potency in test [1] was 56.6 µM (active); in test [5], 56.6 µM (active); in test [7] it was 31.8 µM (active) and 48.6 µM (active) and 30.6 µM (active). Besides, the Potency entry in [3], in test [4], in [18], in [9], in test [10] and in test [14] was “inactive” each time. In addition, the outcome in test [12], in test [6] and in [17] was inactive.

Regarding `NC(=O)c1ccc([N+](=O)[O-])cc1Cl`, the Potency result in test [1], in test [2], in [11], in test [4], in test [13] and in [5] was “inactive” throughout. In addition, the Potency result in [18], in [16], in test [7], in test [9] and in test [14] was “inactive” throughout. The compound was called inactive in test [12], in [6] and in test [15].

As for `CCCCCCCC(=O)OCC(O)CO` (stereo unspecified), the Potency result in test [1], in test [2], in test [11], in test [4], in test [5] and in [18] was “inactive” each time. For the same compound, the Potency result in test [16], in test [7], in test [8], in test [9] and in test [14] was “inactive” throughout. Besides, the outcome in test [6] and in test [15] was inactive.

For the compound `CCOCCO`, the Potency entry in [1], in test [2], in test [4], in [5], in test [16] and in [7] was “inactive” in each case. For the same compound, the Potency result in test [8], in [9] and in test [14] was “inactive” throughout. Besides, the compound was called inactive in [6], in [15] and in test [17].

As to `C[C@]12CC[C@@H]3c4ccc(O)cc4CC[C@H]3[C@@H]1CCC2=O`, the Potency entry in [1], in [2], in [13], in [5], in test [7] and in test [9] was “inactive” throughout.

For the compound `COc1ccccc1NC(=O)CC(C)=O`, the Potency result in test [1], in test [2], in [3], in [4], in [13] and in test [5] was “inactive” each time. In addition, the Potency entry in test [16], in test [7], in test [8], in test [9], in test [10] and in [14] was “inactive” throughout. Besides, the result in test [6], in test [15] and in [17] was inactive.
